# “And” between values parts separate entries of the source, which are not always exact repeats. Equal values may be shown once. The source made the active and inactive calls. Unless noted, how the calls were made is not given here.
# Experiments:
# [1] = P. berghei load reduction in hepatocytes – cell-based, HepG2, luciferase luminescence, HepG2 viability, primary screen (AID 624349; in the data active means parasite load remaining mostly below about 12%, no sharp cut-off; inactive means mostly above about 10%;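 further: 100% = mean of DMSO negative control wells on the same plate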); conditions: P. berghei liver stage in HepG2, luciferase luminescence, concentration not given here; parasite load remaining: stronger effect = lower value; viability: measured here: HepG2 viability without parasites
# [2] = signal quenchers or enhancers, Cy5 substrate/SSB – biochemical, NIH Clinical Collection, E. coli SSB, artefact control for HCV NS3 helicase inhibitor project (AID 743268); conditions: Cy5-oligo bound E. coli SSB, fluorescence interference
# [3] = tested on: Hepatitis C virus NS3 helicase; experiment: blockers of NS3h binding to DNA – biochemical, fluorescence polarization, NIH Clinical Collection, primary screen (AID 743270); conditions: NS3 helicase binding to Cy5-dT15 DNA, stronger effect = higher value, concentration not given here
# [4] = target: Single-stranded DNA-binding protein (Escherichia coli (strain K12)) (UniProt P0AGE0); experiment: SSB-ssDNA binding inhibitors – biochemical, fluorescence polarization, NIH Clinical Collection, counter-screen for HCV NS3 helicase inhibitor project (AID 743271; in the data active means inhibition above about 28%); conditions: E. coli SSB-DNA binding, stronger effect = higher value, concentration not given here
# [5] = compounds distorting NS3 helicase fluorescence signal – biochemical, NIH Clinical Collection, artefact control for HCV NS3 helicase inhibitor project (AID 743272); conditions: fluorescence interference counterscreen, HCV NS3 helicase assay; stronger effect = lower value;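 further: HCV NS3 helicase with a Cy5 labelled single stranded DNA probe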
# [6] = tested on: Neuropilin-2 / VEGF-C interaction (human); experiment: small molecules blocking Neuropilin-2/VEGF-C interaction – biochemical, microplate binding format, z-score (AID 743281); conditions: microplate NRP2/VEGF-C binding assay; stronger effect = lower value
# [7] = modulation of C. elegans fzo-1 (AID 1259413);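 further: fzo-1 mutant C. elegans worms in liquid wells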; conditions: C. elegans fzo-1 modulator screen, mean read-out; stronger effect = higher value
# [8] = galactose survival enhancers in mitochondrial complex I cybrids – cell-based, galactose medium, ATP luminescence, primary screen (AID 1645843;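 active means z-score of at least 1.8 in each of two replicates, scored against plate mean and spread of sample wells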;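 further: positive z means more ATP and so rescue of galactose-driven cybrid death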); conditions: complex I mutant cybrid cells, 72 h, stronger effect = higher value
# [9] = viability loss with induced miR-34 in A549 – imaging, A549 dox-inducible miR-34, nuclei and caspase counts, primary screen (AID 1347080;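 active means compounds whose cell count with miR-34 switched on is under 0.7 times the count with it off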); conditions: A549 miR-34 inducible, Hoechst nuclei count, 48 h
# [10] = EMT-state selective cytotoxicity in co-culture – imaging, PC-3E GFP, TEM4-18 mCherry, primary screen (AID 1345086;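 active means compounds killing one labelled cell type while sparing the other, by normalised counts and ratio limits, not self-fluorescent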;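 on all read-outs here: cells exposed to compound for 72 h before imaging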;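 on red/green cell ratio (normalised): normalised mesenchymal count divided by normalised epithelial count so high means epithelial killing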); conditions: PC-3E GFP / TEM4-18 mCherry co-culture, imaging cell counts, at 1 µM; for red/green cell ratio (normalised): actives lie on both sides, counts scaled to control wells, 1 = unselective
# [11] = stronger effect = lower value, cell number ratio, induced over uninduced
# [12] = measured here: relative caspase fold change +Dox/-Dox
# [13] = measured here: total cells with miR-34 induction, stronger effect = lower value
# [14] = measured here: total cells without miR-34 induction
# [15] = measured here: epithelial PC-3E GFP cell survival
# [16] = measured here: mesenchymal TEM4-18 mCherry cell survival
structure (smiles),measurement,setting,value
CCCCC[C@H](O)/C=C/[C@H]1[C@H](O)CC(=O)[C@@H]1CCCCCCC(=O)O,parasite load remaining,[1],87.1% (inactive) and 65% (inactive) and 24% (inactive)
same,viability,[1],70.2% and 67.7% and 65.5%
same,fluorescence ratio,[2],0.87 (inactive)
same,inhibition,[3],-3.71% (inactive)
same,inhibition,[4],-0.39% (inactive)
same,fluorescence ratio,[5],0.98 (inactive)
same,z-score,[6],-0.575 (inactive)
same,mean signal,[7],268 (inactive)
same,z-score,[8],0.265 (inactive) and 0.315 (inactive)
C#C[C@]1(OC(C)=O)CC[C@H]2[C@@H]3CCC4=CC(=O)CC[C@@H]4[C@H]3CCC21C (some centres not stated),mean signal,[7],228 (inactive)
CC(=O)SCC(Cc1ccccc1)C(=O)NCC(=O)OCc1ccccc1 (configuration not stated),fluorescence ratio,[2],0.96 (inactive)
same,inhibition,[3],3.56% (inactive)
same,inhibition,[4],2.21% (inactive)
same,fluorescence ratio,[5],0.86 (inactive)
same,z-score,[6],-0.263 (inactive)
same,mean signal,[7],251 (inactive)
same,z-score,[8],0.9 (inactive) and 0.57 (inactive)
CCOC(=O)C1(CCCCCCOc2ccc(Cl)cc2)CO1 (configuration not stated),parasite load remaining,[1],85.5% (inactive)
same,viability,[1],89%
same,fluorescence ratio,[2],1.01 (inactive)
same,inhibition,[3],1.98% (inactive)
same,inhibition,[4],-2.41% (inactive)
same,fluorescence ratio,[5],0.93 (inactive)
same,z-score,[6],-0.326 (inactive)
same,mean signal,[7],266 (inactive)
same,fold change,[9]; [11],0.886 (inactive)
same,fold change,[9]; [12],1.28
same,cell count,[9]; [13],7740
same,cell count,[9]; [14],8740
same,z-score,[8],0.13 (inactive)
CC(=O)OCC(=O)[C@@]1(O)CC[C@H]2[C@@H]3CCC4=CC(=O)CCC4(C)[C@H]3C(=O)CC21C (some centres not stated),mean signal,[7],237 (inactive)
CCCN1CC(CSC)CC2c3cccc4[nH]cc(c34)CC21 (configuration not stated),outcome,[6],inactive
same,mean signal,[7],184 (inactive)
same,fold change,[9]; [11],0.922 (inactive)
same,fold change,[9]; [12],1.17
same,cell count,[9]; [13],9040
same,cell count,[9]; [14],9810
same,z-score,[8],-0.235 (inactive)
CO/N=C(/C(=O)N[C@@H]1C(=O)N2C(C(=O)O)=C(COC(N)=O)CS[C@H]12)c1ccco1,mean signal,[7],235 (inactive)
CS(=O)(=O)c1ccc(-c2cc(Br)sc2-c2ccc(F)cc2)cc1,parasite load remaining,[1],10.4% (inactive)
same,viability,[1],69.4%
same,fluorescence ratio,[2],0.96 (inactive)
same,inhibition,[3],5.02% (inactive)
same,inhibition,[4],4.33% (inactive)
same,fluorescence ratio,[5],0.95 (inactive)
same,z-score,[6],-0.424 (inactive)
same,mean signal,[7],233 (inactive)
same,fold change,[9]; [11],0.877 (inactive) and 0.852 (inactive) and 0.867 (inactive)
same,fold change,[9]; [12],1.92 and 0.768 and 0.919
same,cell count,[9]; [13],8710 and 4800 and 6290
same,cell count,[9]; [14],9930 and 5630 and 7260
same,z-score,[8],-0.985 (inactive) and -0.57 (inactive)
CO/N=C(/C(=O)NC1C(=O)N2C(C(=O)O)=C(COC(C)=O)CSC12)c1csc(N)n1 (configuration not stated),mean signal,[7],238 (inactive)
CN(C)c1ccc(O)c2c1C[C@H]1C[C@H]3[C@H](N(C)C)C(=O)C(C(N)=O)=C(O)C3(O)C(=O)C1=C2O (some centres not stated),mean signal,[7],263 (inactive)
CC(=O)S[C@@H]1CC2=CC(=O)CCC2(C)[C@H]2CCC3(C)[C@@H](CC[C@@]34CCC(=O)O4)[C@H]12 (some centres not stated),mean signal,[7],260 (inactive)
C[C@H](CCC(=O)O)[C@H]1CC[C@H]2[C@@H]3[C@@H](O)C[C@@H]4C[C@H](O)CCC4(C)[C@H]3CCC12C (some centres not stated),mean signal,[7],253 (inactive)
OC[C@H]1O[C@@H](n2cnc3c(N[C@H]4CCC[C@@H]4O)ncnc32)[C@@H](O)C1O (some centres not stated),parasite load remaining,[1],54.4% (inactive)
same,viability,[1],67.3%
same,fluorescence ratio,[2],1.01 (inactive)
same,inhibition,[3],-1.09% (inactive)
same,inhibition,[4],-2.76% (inactive)
same,fluorescence ratio,[5],0.98 (inactive)
same,z-score,[6],-0.495 (inactive)
same,mean signal,[7],261 (inactive)
CC/C(=C(/c1ccccc1)c1ccc(OCCN(C)C)cc1)c1ccccc1,mean signal,[7],234 (inactive)
Nc1nc2ccc(Cl)cc2c2nc(-c3ccco3)nn12,parasite load remaining,[1],21.2% (inactive)
same,viability,[1],75.1%
same,fluorescence ratio,[2],0.95 (inactive)
same,inhibition,[3],-2.77% (inactive)
same,inhibition,[4],-6.26% (inactive)
same,fluorescence ratio,[5],0.95 (inactive)
same,z-score,[6],0.671 (inactive)
same,mean signal,[7],260 (inactive)
same,fold change,[9]; [11],1.05 (inactive) and 0.991 (inactive) and 1.02 (inactive)
same,fold change,[9]; [12],0.947 and 1.47 and 1
same,cell count,[9]; [13],7130 and 7040 and 7980
same,cell count,[9]; [14],6800 and 7110 and 7830
same,z-score,[8],0.585 (inactive) and 0.89 (inactive) and -0.13 (inactive)
CC1(C)O[C@@H]2C[C@H]3[C@@H]4C[C@H](F)C5=CC(=O)C=CC5(C)[C@@]4(F)[C@@H](O)CC3(C)C2(C(=O)CO)O1 (some centres not stated),mean signal,[7],256 (inactive)
CN1CCN(c2nc3cc(C(F)(F)F)ccc3n3cccc23)CC1,parasite load remaining,[1],58.1% (inactive)
same,viability,[1],68%
same,fluorescence ratio,[2],0.95 (inactive)
same,inhibition,[3],-10.7% (inactive)
same,inhibition,[4],1.97% (inactive)
same,fluorescence ratio,[5],0.95 (inactive)
same,z-score,[6],-0.53 (inactive)
same,mean signal,[7],175 (inactive)
same,fold change,[9]; [11],1 (inactive) and 0.87 (inactive)
same,fold change,[9]; [12],1.47 and 0.615
same,cell count,[9]; [13],7250 and 7950
same,cell count,[9]; [14],7230 and 9140
same,z-score,[8],-0.85 (inactive) and -1.01 (inactive)
CC(=O)OCC(=O)[C@@]1(O)CC[C@H]2[C@@H]3CCC4=CC(=O)C=CC4(C)[C@H]3[C@@H](O)CC21C (some centres not stated),mean signal,[7],224 (inactive)
COCC1=C(C(=O)OC(C)OC(=O)OC(C)C)N2C(=O)[C@@H](NC(=O)/C(=N\OC)c3csc(N)n3)[C@H]2SC1 (some centres not stated),outcome,[6],inactive
same,mean signal,[7],270 (inactive)
CCC(=O)O[C@]1(C(=O)CCl)[C@@H](C)C[C@H]2[C@@H]3CCC4=CC(=O)C=CC4(C)[C@@]3(F)[C@@H](O)CC21C (some centres not stated),mean signal,[7],254 (inactive)
NCCC[C@H](N)CC(=O)NC1CNC(=O)[C@H]([C@H]2C[C@H](O)N=C(N)N2)NC(=O)/C(=C/NC(N)=O)NC(=O)[C@H](CO)NC(=O)[C@H](CO)NC1=O (some centres not stated),red/green cell ratio (normalised),[10],0.82 (inactive)
same,normalised cell number,[10]; [15],1.24
same,normalised cell number,[10]; [16],1.02
N=c1ccn2c(n1)O[C@@H]1[C@@H](O)[C@H](CO)O[C@@H]12,red/green cell ratio (normalised),[10],0.99 (inactive)
same,normalised cell number,[10]; [15],0.27
same,normalised cell number,[10]; [16],0.27
COC(=O)C1O[C@H](O[Si](C)(C)C(C)(C)C)[C@@H](O)[C@@H](OC(=O)c2ccccc2)C1OC(=O)c1ccccc1 (some centres not stated),red/green cell ratio (normalised),[10],0.98 (inactive)
same,normalised cell number,[10]; [15],1.18
same,normalised cell number,[10]; [16],1.15
CO[C@H]1/C=C/O[C@@]2(C)Oc3c(C)c(O)c4c(O)c(c(/C=N/N5CCN(C)CC5)c(O)c4c3C2=O)NC(=O)/C(C)=C\C=C\[C@H](C)[C@H](O)[C@@H](C)[C@@H](O)[C@@H](C)[C@H](CC(C)=O)[C@@H]1C,red/green cell ratio (normalised),[10],0.98 (inactive)
same,normalised cell number,[10]; [15],1.05
same,normalised cell number,[10]; [16],1.03
NC(=O)c1c(Cl)nc(Cl)c2ccccc12,red/green cell ratio (normalised),[10],1.12 (inactive)
same,normalised cell number,[10]; [15],0.92
same,normalised cell number,[10]; [16],1.03
CO[C@H]1CC(O[C@@H]2/C(C)=C/C[C@@H]3C[C@@H](C[C@]4(C=C[C@H](C)[C@@H](C5CCCCC5)O4)O3)OC(=O)[C@@H]3C=C(C)[C@@H](O)C4OC/C(=C\C=C\[C@@H]2C)[C@]43O)O[C@@H](C)C1O[C@H]1C[C@H](OC)[C@@H](O)[C@H](C)O1 (some centres not stated),red/green cell ratio (normalised),[10],1.04 (inactive)
same,normalised cell number,[10]; [15],1.06
same,normalised cell number,[10]; [16],1.1
CC1(C)C[C@]2(C)CC(=O)O[C@H]3OC(=O)[C@@H]4CC[C@@H]1[C@]342,red/green cell ratio (normalised),[10],0.92 (inactive)
same,normalised cell number,[10]; [15],1.05
same,normalised cell number,[10]; [16],0.96
COC1=N[C@@](OC)(C(C)C)C(=O)N[C@@]1(O)[C@H](O)c1ccccc1,red/green cell ratio (normalised),[10],0.8 (inactive)
same,normalised cell number,[10]; [15],1.21
same,normalised cell number,[10]; [16],0.96
CCCc1oc(=O)cc(OC)c1CO,red/green cell ratio (normalised),[10],0.86 (inactive)
same,normalised cell number,[10]; [15],1.2
same,normalised cell number,[10]; [16],1.03
Nc1nc2c(c(=O)[nH]1)NC(CNc1ccc(C(=O)NC(CCC(=O)O)C(=O)O)cc1)=CN2 (configuration not stated),red/green cell ratio (normalised),[10],0.83 (inactive)
same,normalised cell number,[10]; [15],1.19
same,normalised cell number,[10]; [16],0.99
Clc1ccc2ncc(Cl)nc2c1,red/green cell ratio (normalised),[10],1.15 (inactive)
same,normalised cell number,[10]; [15],0.91
same,normalised cell number,[10]; [16],1.05
CC1(C)S[C@@H]2[C@H](NC(=O)C(NC(=O)N3CCNC3=O)c3ccccc3)C(=O)N2C1C(=O)O (some centres not stated),red/green cell ratio (normalised),[10],0.99 (inactive)
same,normalised cell number,[10]; [15],1.15
same,normalised cell number,[10]; [16],1.14
